# High-throughput results: PubChem BioAssay, The Scripps Research Institute Molecular Screening Center
# PAFAH1B2 inh: PAFAH1B2 (human) inhibition; AID 492953; actives 1.2% (n = 340,000); recombinant PAFAH1B2, FP-rhodamine activity probe, fluorescence polarization; inhibition, % at 3.39 µM;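 active means inhibition above the mean of all tested compounds plus 3 SD, cut at about 24% in these data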;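 further: 0% = enzyme with DMSO and 100% = wells lacking PAFAH1B2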
# PME-1 inh: blocks human protein phosphatase methylesterase 1; Q9Y570; actives 0.53% (n = 320,000); recombinant PME-1, FP-Rh probe fluorescence polarization; inhibition, % at 5.9 µM;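 active means inhibition above the campaign mean of all compounds plus 3 SD, cut at about 26% in these data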;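 further: competitive labeling of PME-1 active site by serine hydrolase directed probe; 0% = PME-1 with DMSO and 100% = wells lacking PME-1 enzyme; inhibitors block probe labeling so polarization falls and inhibition rises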
# Fam108B counter: counter-screen for RBBP9 inhibitors: inhibitors of mouse Fam108B. inhibition, % at 9.51 µM. AID 1947. recombinant Fam108B, FP-Rh probe fluorescence polarization. actives 0.33% (n = 300,000);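 active means inhibition above the screen mean inhibition plus 3 SD, computed separately per campaign, cut at about 18% in these data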;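 further: inhibitors lower polarization as less probe binds the enzyme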
# pPAFAH inh: pPAFAH (human) enzyme inhibition; Q13093; inhibition, % at 3.39 µM; recombinant pPAFAH, FP-rhodamine probe fluorescence polarization; AID 463082; actives 1.5% (n = 330,000);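 active means inhibition above the mean inhibition across the screen plus 3 SD, cut at about 25% in these data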;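 further: inhibitors block binding of the rhodamine activity-based probe so polarization drops; 0% = enzyme with DMSO and 100% = wells lacking pPAFAH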
# Target sequence (Q13093 whole entry, looked up): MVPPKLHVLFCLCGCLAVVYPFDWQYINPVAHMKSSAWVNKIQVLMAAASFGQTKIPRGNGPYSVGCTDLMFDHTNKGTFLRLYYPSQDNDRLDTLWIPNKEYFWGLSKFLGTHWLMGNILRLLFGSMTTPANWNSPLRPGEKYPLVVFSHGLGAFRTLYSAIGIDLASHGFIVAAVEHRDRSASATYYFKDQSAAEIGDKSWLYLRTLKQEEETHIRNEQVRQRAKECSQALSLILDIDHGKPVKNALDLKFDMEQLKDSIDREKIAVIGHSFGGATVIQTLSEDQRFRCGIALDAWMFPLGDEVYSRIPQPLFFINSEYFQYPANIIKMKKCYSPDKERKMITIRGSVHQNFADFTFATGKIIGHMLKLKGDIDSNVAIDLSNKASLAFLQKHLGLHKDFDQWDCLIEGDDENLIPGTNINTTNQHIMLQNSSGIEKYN
# PAFAH2 FP inh: inhibitors of human PAFAH2. Q99487. recombinant PAFAH2, FP-rhodamine activity probe, fluorescence polarization. inhibition, % at 3.39 µM. actives 0.99% (n = 340,000). AID 492956;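 active means inhibition above the mean over all tested compounds plus 3 SD, cut at about 30% in these data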;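 further: inhibitors block probe labeling of enzyme so polarization drops; 0% = enzyme with DMSO and 100% = wells lacking PAFAH2 protein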
# PAFAH1B3 FP inh: blocks human PAF acetylhydrolase 1B catalytic subunit 3. Q15102. AID 492972. actives 0.28% (n = 340,000). recombinant PAFAH1B3, FP-rhodamine probe, fluorescence polarization. inhibition, % at 3.39 µM;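 active means inhibition above the screen-wide average of all tested compounds plus 3 SD, cut at about 25% in these data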;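 further: 0% = enzyme with DMSO only and 100% = wells lacking PAFAH1B3 protein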
# Target sequence (Q15102 whole entry, looked up): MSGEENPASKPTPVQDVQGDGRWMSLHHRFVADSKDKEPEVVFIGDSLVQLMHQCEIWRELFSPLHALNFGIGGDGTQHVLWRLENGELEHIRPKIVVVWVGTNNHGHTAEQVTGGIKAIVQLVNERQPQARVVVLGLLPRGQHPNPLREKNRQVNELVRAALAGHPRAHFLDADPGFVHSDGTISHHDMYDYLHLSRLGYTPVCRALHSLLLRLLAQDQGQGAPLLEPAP
# Fam108b confirm: confirmation of mouse Fam108b serine hydrolase inhibitors; shares compounds with Fam108B counter; recombinant Fam108b, FP-Rh probe fluorescence polarization; inhibition, % at 9.51 µM; actives 44% (n = 930);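 active means inhibition above a limit from the primary screen, the mean over all compounds plus 3 SD, cut at about 19% in these data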;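 further: 0% = median of active Fam108b wells and 100% = catalytically dead S170A mutant; inhibitors free the probe so polarization falls as inhibition rises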
# Fam108b inh: inhibits mouse Fam108b in gel-based ABPP; shares compounds with Fam108B counter; recombinant Fam108b, fluorophosphonate probe; inhibition, % at 20 µM; actives 44% (n = 260); AID 588649; in the data active means inhibition above about 40%
# pPAFAH confirm: pPAFAH (human) inhibition, confirmed; shares compounds with pPAFAH inh; recombinant pPAFAH, FP-Rh probe fluorescence polarization; inhibition, % at 3.39 µM; actives 72% (n = 2,300); AID 463230;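 active means mean inhibition of the triplicate above the hit cutoff set for the earlier primary screen, cut at about 25% in these data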;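 further: 0% = enzyme with DMSO and 100% = wells lacking pPAFAH enzyme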
# An asterisk follows results filed as active; nt = no result shown; + = active, no number. This is a sample that favours compounds with a hit; in the whole collection about 2.9% have one here.
SMILES,PAFAH1B2 inh,PME-1 inh,Fam108B counter,pPAFAH inh,PAFAH2 FP inh,PAFAH1B3 FP inh,Fam108b confirm,pPAFAH confirm,others
O=C(COC(=O)c1ccc(Cl)nc1)Nc1ncc(Cl)cc1Cl,2,8,6,2,6,9,nt,nt,
Cc1oc2c(c1C(=O)c1ccccc1)C(=O)C(=O)c1ccccc1-2,6,29*,55*,36*,34*,16,35*,25*,Fam108b inh=25
CCc1ccc(/C=N/NC(=O)Cc2cccn2C)cc1,-1,-2,0,10,2,-2,nt,nt,
O=c1oc2c(O)c(O)cc3c(=O)oc4c(O)c(O)cc1c4c23,88*,-20,55*,93*,85*,68*,42*,92*,Fam108b inh=0
CCN(CC(=O)NCc1cccs1)C(=O)c1cccc(S(=O)(=O)Nc2ccc(F)cc2)c1,-1,nt,nt,nt,-3,4,nt,nt,
Clc1ccc(OCCn2ccnc2)c(Cl)c1,-7,5,3,1,10,1,nt,nt,
O=c1ccc2c(-c3ccccc3)c3ccc(O)cc3oc-2c1,47*,5,26*,53*,60*,39*,42*,47*,Fam108b inh=25
COc1ccc(C)cc1NC(=O)c1ccc(NS(=O)(=O)c2c(C)noc2C)cc1,0,3,-4,15,-5,6,nt,nt,
O=C(NN=C1CCN(Cc2ccccc2)CC1)c1cc2ccccc2cc1O,13,29*,34*,47*,4,6,-3,21,
O=c1[nH]c(CSc2nc3ccccc3s2)nc2cc(Cl)ccc12,nt,-6,-9,-11,nt,nt,nt,nt,
C=C(C)COc1ccc2c(C)c(CC(=O)N3C[C@H]4C[C@@H](C3)c3cccc(=O)n3C4)c(=O)oc2c1,4,-5,-4,5,5,4,nt,nt,
O=C1/C(=C\c2ccc(O)cc2)SC(=S)N1c1cccnc1,-1,-10,-7,-9,-7,-2,nt,nt,
O=C(N/N=C/c1cc(Cl)c(O)c(Cl)c1)c1cc2c(ccc3ccccc32)o1,36*,57*,37*,61*,45*,21,52*,70*,
OC(COC(c1ccc(F)cc1)c1ccc(F)cc1)CN1CCCC1 (stereo not given),1,-2,5,-5,5,-5,nt,nt,
CC(C)C(C(=O)O)N1C(=O)/C(=C/C=C/c2ccco2)SC1=S (stereo not given),17,-30,38*,78*,61*,23,0,54*,
O=C1c2ccccc2-c2onc3ccc(NCc4ccco4)c1c23,105*,120*,107*,82*,121*,104*,135*,104*,Fam108b inh=30
O=[N+]([O-])c1ccc(NN=Cc2ccccc2O)cc1,nt,nt,nt,nt,nt,nt,nt,nt,Fam108b inh=90*
O=C(Nc1ccc(S(=O)(=O)Nc2nccs2)cc1)c1ccc(=O)[nH]c1,12,-19,18*,39*,10,30*,10,5,
CCn1c(CSc2nc3ccccc3s2)nnc1SCC(=O)c1ccc(Cl)cc1,4,-6,3,12,2,7,nt,nt,
CCN(CC)c1nc(N)c2c(N)n(-c3ccccc3C)c(=S)c(C#N)c2c1C#N,25*,10,20*,47*,43*,12,7,31*,
Cc1noc(/C=C/N(C)C)c1S(=O)(=O)N1CCC(C(=O)NC(C)(C)C)CC1,-1,0,0,7,0,10,nt,nt,
CCn1nc([N+](=O)[O-])c(C(C#N)c2nc3cc(C(F)(F)F)ccc3s2)c(Cl)c1=O (stereo not given),31*,56*,43*,80*,42*,15,38*,70*,Fam108b inh=65*
Cc1ccc2nc(-c3ccc(NS(=O)(=O)c4c(C)n(C)c(=O)n(C)c4=O)cc3)sc2c1,-2,-1,-5,4,1,3,nt,nt,
C/C(=N\NC(=O)c1cc2ccccc2cc1O)c1cccs1,6,-6,19*,52*,9,16,-6,4,
Cc1ccc(/C=C2\SC(=S)N(/N=C/c3cc([N+](=O)[O-])ccc3O)C2=O)o1,26*,5,25*,63*,74*,46*,26*,56*,
SMILES,PAFAH1B2 inh,PME-1 inh,Fam108B counter,pPAFAH inh,PAFAH2 FP inh,PAFAH1B3 FP inh,Fam108b confirm,pPAFAH confirm,others
COc1ccc2nccnc2c1[N+](=O)[O-],1,0,1,2,7,8,nt,nt,
CCCC(C(=O)NCC1CCCO1)N(Cc1ccco1)C(=O)CNS(=O)(=O)c1ccc(F)cc1 (stereo not given),3,2,1,5,7,5,nt,nt,
CCOC(=O)CC1=C(C(=O)OCC)C(c2ccc(C)o2)C(C#N)=C(N)O1 (stereo not given),-1,0,-2,-2,0,4,nt,nt,
CCOC(=O)CN(C(=O)CSc1nnc(Cc2ccccc2)n1-c1ccc(C)cc1)c1ccccc1,2,-10,3,13,1,1,nt,nt,
O=C(O)c1ccc2c(c1)[C@@H]1C=CC[C@@H]1[C@H](c1ccccn1)N2,33*,-34,39*,64*,49*,61*,+,15,Fam108b inh=0
COc1cccc(=O)c2c(C)n(-c3ccc(C(=O)O)cc3)c(C)c12,2,-17,18*,37*,10,6,1,1,
O=C(O)c1ccccc1N/N=C/C1=C(N2CCOCC2)C(=C\c2ccccc2)/CC1,7,0,9,20,22,6,nt,nt,
Oc1nc(Nc2cccc(Cl)c2)sc1/C=C1\C=Nc2ccccc21,10,49*,34*,37*,-4,15,33*,29*,Fam108b inh=95*
Cn1c(=O)cc2c3c(c(N4CCCCC4)ccc31)C(=O)c1ccccc1-2,nt,40*,24*,54*,nt,nt,19*,28*,
c1ccc(C2NCCNC2c2ccccc2)cc1 (stereo not given),5,nt,nt,nt,4,5,nt,nt,
O=C1/C(=C/C=C/c2ccco2)SC(=S)N1c1ccc(O)cc1,-4,-10,19*,83*,17,7,-1,41*,
CCCCOC(=O)Oc1ccc2c(=O)c(Oc3cc(C)cc(C)c3)coc2c1,4,2,-2,7,7,-14,nt,nt,
COc1ccc(C)cc1NC(=O)COC(=O)c1ccc2c(c1)OCCO2,6,3,nt,1,20,12,nt,nt,
Cc1c(N2C(=O)/C(=C3\C(=O)N(CC(=O)O)c4ccccc43)SC2=S)c(=O)n(-c2ccccc2)n1C,-1,-8,0,2,-2,6,nt,nt,
